The text below walks through data of PubChem BioAssay (Tox21).

The nature of assay [1]: qHTS assay to identify small molecule antagonists of the sonic hedgehog signaling (Shh) pathway (AID 1259369; calls by dose curve; further: nearly all actives have a fitted effect of over 45% in size; further: potency means the concentration at half of the fitted maximal effect). The method in brief:
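NIH/3T3-derived Gli1-Luc reporter cells plated 4 h, dosed with compound, then stimulated with conditioned medium for 24 h at 37 C. Firefly luciferase luminescence read after 30 min with detection reagent at room temperature.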

Assay [2] addresses Estrogen receptor beta (Homo sapiens) (UniProt Q92731). Nature of the assay: qHTS assay to identify small molecule agonists of the estrogen receptor beta (ER-beta) signaling pathway (AID 1259377; active means well fitted activation curve with a large enough effect in the signal ratio in the repeat runs, not every such curve was filed as active; the % refers to the signal ratio). The method in brief:
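Read-out: beta-lactamase FRET fluorescence. Cell line: ER-beta-UAS-bla HEK293T in 2% charcoal-stripped FBS. Exposure: 16 hr at 37C. Substrate step: 2 h at room temperature.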
In general terms: In qHTS, concentration-response curves come from the screen itself.

A short description of assay [3]: qHTS assay to identify small molecule agonists of the androgen receptor (AR) signaling pathway in the presence of an antagonist - cell viability counter screen (AID 1259379). Further: nearly all actives have a fitted effect of over 25% in size. Further: potency means the concentration at half of the fitted maximal effect.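 On activity change, negative = cytotoxicity: MDA-kb2 human breast cancer cells carrying an MMTV luciferase reporter; series mostly up to about 92 µM.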 The procedure, abridged: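 MDA-kb2 cells (MMTV-luciferase, AR/GR), 3,000/well, 5 h attachment, then 3.0 µM nilutamide (final) and compounds at 15 concentrations. Viability by CellTiter-Fluor fluorescence after 16 h at 37 °C, 0% CO2, in the reporter wells.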

The nature of assay [4]: qHTS assay to identify small molecule agonists of the estrogen receptor beta (ER-beta) signaling pathway - cell viability counter screen (AID 1259380). Further: nearly all actives have a fitted effect of over 30% in size. Further: potency means the concentration at half of the fitted maximal effect. The procedure, abridged: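 ER-beta-UAS-bla HEK293T cells in medium with 2% charcoal-stripped FBS, pre-incubated 6 hr, then treated 16 hr at 37C. Cytotoxicity read in the same wells by CellTiter-Glo luminescence after 30 min at room temperature.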

Assay [5] is described as follows: qHTS assay to identify small molecule antagonists of the estrogen receptor beta (ER-beta) signaling pathway - cell viability counter screen (AID 1259382). Further: series mostly up to about 92 µM; nearly all actives have a fitted effect of over 55% in size. The method in brief: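 ER-beta-UAS-bla HEK293T cells in 2% charcoal-stripped FBS medium, treated with compound plus 1 nM 17-beta-estradiol for 16 h at 37C. Viability read by CellTiter-Glo luminescence after 30 min at room temperature in the same wells.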

The target of assay [6] is Estrogen receptor (Homo sapiens) (UniProt P03372). Nature of the assay: qHTS assay to identify small molecule agonists of the estrogen receptor alpha (ER-alpha) signaling pathway in the presence of an antagonist (AID 1259383; calls by dose curve; further: top concentration of the series differs between compounds; nearly all actives have a fitted effect of over 15% in size). The method in brief:
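VM7Luc4E2 cells express endogenous full-length ER-alpha with an ERE-luciferase reporter and were hormone-deprived for 5 days. Compounds at 15 concentrations were added with 10.0nM ICI-182,780 for 22hr at 37C. Luminescence was read with ONE-Glo.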

A short description of assay [7]: qHTS assay to identify small molecule agonists or antagonists of the thyroid stimulating hormone receptor (TSHR) signaling pathway - wild type cell line counter screen (AID 1259384; calls by dose curve). The procedure, abridged:
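Wild-type Hek293 cells, 800/well, 18 h at 37C, then compound with Ro20-1724 for 30 min RT. cAMP by HTRF (cAMP-d2/anti-cAMP cryptate), 1 h RT, fluorescence read. 15 concentrations, triplicates.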

The target of assay [8] is Thyrotropin receptor (Homo sapiens) (UniProt P16473). Nature of the assay: qHTS assay to identify small molecule antagonists of the thyroid stimulating hormone receptor (TSHR) signaling pathway (AID 1259385; calls by dose curve; further: nearly all actives have a fitted effect of over 20% in size). The method in brief:
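TSHR-HEK293 cells (800/well) plated 18 h, then compounds with Ro20-1724 and TSH at 1.5 ng/mL final, 30 min at room temperature. cAMP quantified by HTRF (cAMP-d2/anti-cAMP-cryptate, 1 h); 15 concentrations in triplicate.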

The target of assay [9] is Progesterone receptor (Homo sapiens) (UniProt P06401). Nature of the assay: qHTS assay to identify small molecule agonists of the progesterone receptor (PR) signaling pathway (AID 1346784; calls by dose curve; further: nearly all actives have a fitted effect of over 30% in size). The procedure, abridged: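 Compounds were tested for PR agonism in HEK 293T cells bearing a beta-lactamase gene under UAS control. Treatment lasted 16 hr at 37C; signal came from fluorescence of a FRET substrate.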

Assay [10] has the same target. Nature of the assay: qHTS assay to identify small molecule antagonists of the progesterone receptor (PR) signaling pathway (AID 1346795; active means well fitted inhibition curve with a large enough effect in the signal ratio in the repeat runs, not every such curve was filed as active; the % refers to the signal ratio). The procedure, abridged:
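In HEK293T cells bearing the PR-UAS-bla reporter, compound effects on promegestone-driven (1 nM) beta-lactamase expression are assessed after 16 hr using a fluorescent FRET substrate incubated 2 hr at room temperature.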

The nature of assay [11]: qHTS assay to identify small molecule agonists of the progesterone receptor (PR) signaling pathway - cell viability counter screen (AID 1346799; calls by dose curve; further: nearly all actives have a fitted effect of over 45% in size). The procedure, abridged:
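Here, 3,000 PR-UAS-bla HEK293T cells per well were treated with compounds for 16 hr after a 6 hr preincubation at 37C and 5% CO2; cell viability is the CellTiter-Glo luminescence signal.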

A short description of assay [12]: qHTS assay to identify small molecule antagonists of the TGF-beta/Smad signaling pathway - cell viability counter screen (AID 1346824). Further: nearly all actives have a fitted effect of over 50% in size. The method in brief: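 SBE-bla HEK 293T cells, incubated overnight, then compound plus 0.25 ng/mL TGF-beta1 (stock added) for 5 hr at 37 C. Viability was read in the same wells by CellTiter-Glo luminescence after 30 min at room temperature.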

Assay [13] is described as follows: qHTS assay to identify small molecule agonists of the TGF-beta/Smad signaling pathway - cell viability counter screen (AID 1346829). Further: top concentration of the series differs between compounds; nearly all actives have a fitted effect of over 45% in size. The procedure, abridged: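 Luminescence from CellTiter-Glo, read after a 30 min room-temperature incubation, gives cell viability of SBE-bla HEK 293T cells treated 5 hr with compounds at 37 C.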
Assay [14] is described as follows: qHTS assay to identify small molecule agonists of the TGF-beta/Smad signaling pathway (AID 1346859; active means well fitted activation curve with a large enough effect in the signal ratio in the repeat runs, not every such curve was filed as active; the % refers to the signal ratio; further: series mostly up to about 77 µM). The procedure, abridged:
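Each well held 4,000 SBE-bla HEK 293T cells incubated overnight before compound addition; 5 hr later the cleavable FRET substrate went on for 2 hr at room temperature, and fluorescence was read at two emissions.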

The target in assay [15] is Thyrotropin-releasing hormone receptor (Homo sapiens) (UniProt P34981). Nature of the assay: qHTS assay to identify small molecule antagonists of the thyrotropin-releasing hormone receptor (TRHR) signaling pathway (AID 1346877; active means well fitted inhibition curve with a large enough effect in the repeat runs, not every such curve was filed as active; further: series mostly up to about 51 µM). The procedure, abridged: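 TRHR-expressing HEK293 cells loaded with calcium dye for 2 h at 37 C; compounds pre-incubated 5 min at room temperature before TRH challenge at 1 nM final. Intracellular calcium fluorescence read kinetically for 3 min; 15 concentrations in triplicate.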

Assay [16] shares this target. Nature of the assay: qHTS assay to identify small molecule agonists of the thyrotropin-releasing hormone receptor (TRHR) signaling pathway (AID 1346891; calls by dose curve; further: series mostly up to about 58 µM). The method in brief:
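Screening of agonists relied on calcium signalling in HEK293 cells expressing human TRHR: dye loading 2 h at 37 °C preceded compound addition and a 3-min fluorescence time course.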

Assay [17] is described as follows: qHTS assay to identify small molecule agonists of the estrogen receptor alpha (ER-alpha) signaling pathway in the presence of an antagonist - cell viability counter screen (AID 1259386).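 Further: series mostly up to about 92 µM; cells exposed to compounds for 22 h at 37 °C before the viability read; nearly all actives have a fitted effect of over 30% in size.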 The procedure, abridged:
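Cell viability in VM7Luc4E2 cells (endogenous full-length ER-alpha) measured by CellTiter-Fluor fluorescence in the same wells as the luciferase screen. Cells pre-cultured 5 days in charcoal-stripped serum, then treated 22 h with compounds at 15 concentrations plus 10.0nM ICI-182,780.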

The nature of assay [18]: qHTS assay to identify small molecule antagonists of the progesterone receptor (PR) signaling pathway - cell viability counter screen (AID 1346798). Further: series mostly up to about 92 µM; nearly all actives have a fitted effect of over 50% in size. The procedure, abridged: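 Following a 4 hr attachment, PR-UAS-bla HEK293T cells in charcoal-stripped FBS medium were exposed to compounds with R5020 for 16 hr; CellTiter-Glo was added and luminescence read after 30 min at room temperature.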

In assay [19] the target is Estrogen receptor beta (Homo sapiens) (UniProt Q92731). Nature of the assay: qHTS assay to identify small molecule antagonists of the estrogen receptor beta (ER-beta) signaling pathway (AID 1259378; active means well fitted inhibition curve with a large enough effect in the signal ratio in the repeat runs, not every such curve was filed as active; the % refers to the signal ratio). The procedure, abridged: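 ER-beta-UAS-bla HEK293T cells in 2% charcoal-stripped FBS medium treated with compound plus 1nM final 17-beta-estradiol for 16 hr at 37C. Beta-lactamase reporter read by FRET substrate fluorescence after 2 hours at room temperature.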

Assay [20] has as its target Androgen receptor (Homo sapiens) (UniProt P10275). Nature of the assay: qHTS assay to identify small molecule agonists of the androgen receptor (AR) signaling pathway in the presence of an antagonist (AID 1259381; calls by dose curve; further: nearly all actives have a fitted effect of over 15% in size). The method in brief:
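MDA-kb2 cells carrying MMTV-luciferase (AR/GR responsive), 3,000 cells/well, co-treated with 3.0 uM nilutamide final. Compounds at 15 concentrations, 16 hr at 37C without CO2. Luciferase luminescence read after 30 min with ONE-Glo.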

The structures appear in SMILES notation. Unmarked numbers belong to inactive results. Records with an inconclusive call do not appear. Active and inactive are the calls of the source. Unless noted, the call rests on the fitted dose curve; in most records, active means well fitted curve in the direction sought with a large enough effect in the repeat runs; inconclusive means weak or mixed curves; inactive means no such curve, though single readings can be large; an effect the other way counts as inactive or inconclusive.
On the % scale 0 is the no-effect control and ±100 the full control effect.

Thyrotropin-releasing hormone receptor (Homo sapiens), sequence (P34981 whole entry, looked up): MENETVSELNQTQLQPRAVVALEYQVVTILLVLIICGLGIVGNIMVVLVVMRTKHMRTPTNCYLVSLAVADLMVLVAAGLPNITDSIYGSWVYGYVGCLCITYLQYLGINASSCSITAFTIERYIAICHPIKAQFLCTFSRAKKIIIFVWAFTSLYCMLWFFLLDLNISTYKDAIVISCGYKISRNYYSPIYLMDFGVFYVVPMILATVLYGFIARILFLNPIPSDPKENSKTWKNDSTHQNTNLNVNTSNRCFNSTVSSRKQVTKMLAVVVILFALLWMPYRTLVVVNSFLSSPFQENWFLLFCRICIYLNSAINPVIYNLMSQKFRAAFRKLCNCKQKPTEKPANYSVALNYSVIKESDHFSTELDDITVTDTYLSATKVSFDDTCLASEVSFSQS
Thyrotropin receptor (Homo sapiens), sequence (P16473 whole entry, looked up): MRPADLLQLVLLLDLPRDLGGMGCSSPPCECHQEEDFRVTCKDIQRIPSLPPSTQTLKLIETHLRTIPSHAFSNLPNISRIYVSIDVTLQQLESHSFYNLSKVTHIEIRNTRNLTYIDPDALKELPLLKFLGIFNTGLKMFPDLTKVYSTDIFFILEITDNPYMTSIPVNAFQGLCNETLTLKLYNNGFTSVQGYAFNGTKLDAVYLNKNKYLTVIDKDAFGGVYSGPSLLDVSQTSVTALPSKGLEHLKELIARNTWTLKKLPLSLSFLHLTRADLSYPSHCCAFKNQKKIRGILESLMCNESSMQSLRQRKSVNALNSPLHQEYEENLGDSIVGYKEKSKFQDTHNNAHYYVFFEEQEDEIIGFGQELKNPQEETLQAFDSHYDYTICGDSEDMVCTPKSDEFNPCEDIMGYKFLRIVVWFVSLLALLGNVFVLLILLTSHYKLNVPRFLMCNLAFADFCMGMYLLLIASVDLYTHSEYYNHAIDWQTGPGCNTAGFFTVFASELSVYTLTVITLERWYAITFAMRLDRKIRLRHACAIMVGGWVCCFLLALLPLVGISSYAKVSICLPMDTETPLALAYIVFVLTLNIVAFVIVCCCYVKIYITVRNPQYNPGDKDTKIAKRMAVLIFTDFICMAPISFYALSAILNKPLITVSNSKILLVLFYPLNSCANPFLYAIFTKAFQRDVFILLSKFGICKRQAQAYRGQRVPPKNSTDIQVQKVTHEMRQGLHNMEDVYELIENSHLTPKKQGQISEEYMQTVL
Estrogen receptor (Homo sapiens), sequence (P03372 whole entry, looked up): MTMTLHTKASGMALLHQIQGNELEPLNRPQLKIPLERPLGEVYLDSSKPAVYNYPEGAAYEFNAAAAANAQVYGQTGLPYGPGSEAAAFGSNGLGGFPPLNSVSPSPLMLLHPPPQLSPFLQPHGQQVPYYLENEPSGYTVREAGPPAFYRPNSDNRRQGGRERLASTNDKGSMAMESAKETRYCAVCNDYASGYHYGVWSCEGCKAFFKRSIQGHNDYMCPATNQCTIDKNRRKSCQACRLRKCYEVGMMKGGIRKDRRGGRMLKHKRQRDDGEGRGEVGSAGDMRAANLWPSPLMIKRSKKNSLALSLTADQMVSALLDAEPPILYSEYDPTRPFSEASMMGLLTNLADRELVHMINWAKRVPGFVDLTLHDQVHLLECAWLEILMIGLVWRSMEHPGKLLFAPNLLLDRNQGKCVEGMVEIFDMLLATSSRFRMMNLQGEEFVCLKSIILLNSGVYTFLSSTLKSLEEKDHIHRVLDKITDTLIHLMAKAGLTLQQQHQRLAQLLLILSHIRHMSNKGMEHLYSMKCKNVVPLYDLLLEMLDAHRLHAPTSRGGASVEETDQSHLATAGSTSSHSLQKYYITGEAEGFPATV
Progesterone receptor (Homo sapiens), sequence (P06401 whole entry, looked up): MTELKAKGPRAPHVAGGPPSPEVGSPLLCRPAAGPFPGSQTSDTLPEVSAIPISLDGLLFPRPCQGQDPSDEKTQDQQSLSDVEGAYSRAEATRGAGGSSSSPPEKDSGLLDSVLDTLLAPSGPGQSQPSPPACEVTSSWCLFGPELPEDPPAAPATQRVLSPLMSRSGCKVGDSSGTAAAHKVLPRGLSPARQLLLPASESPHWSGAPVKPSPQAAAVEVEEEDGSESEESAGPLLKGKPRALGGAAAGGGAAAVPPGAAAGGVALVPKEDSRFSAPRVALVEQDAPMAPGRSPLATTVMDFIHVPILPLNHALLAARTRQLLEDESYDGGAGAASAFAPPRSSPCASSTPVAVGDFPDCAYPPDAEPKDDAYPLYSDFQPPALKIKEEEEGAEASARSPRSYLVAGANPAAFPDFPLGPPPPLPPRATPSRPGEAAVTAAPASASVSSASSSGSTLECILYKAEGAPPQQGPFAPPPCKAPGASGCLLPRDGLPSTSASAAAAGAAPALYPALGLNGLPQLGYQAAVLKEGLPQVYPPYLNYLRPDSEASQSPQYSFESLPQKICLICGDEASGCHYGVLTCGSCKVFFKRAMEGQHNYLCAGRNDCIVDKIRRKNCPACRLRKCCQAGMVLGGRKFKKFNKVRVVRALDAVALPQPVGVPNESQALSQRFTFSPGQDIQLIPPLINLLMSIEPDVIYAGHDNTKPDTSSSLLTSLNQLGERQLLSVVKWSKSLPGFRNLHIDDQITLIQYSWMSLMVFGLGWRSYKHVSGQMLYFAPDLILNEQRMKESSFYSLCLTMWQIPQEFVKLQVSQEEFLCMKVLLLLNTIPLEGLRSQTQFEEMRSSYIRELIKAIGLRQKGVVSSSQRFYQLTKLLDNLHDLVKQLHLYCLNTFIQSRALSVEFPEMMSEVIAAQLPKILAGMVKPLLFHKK
Estrogen receptor beta (Homo sapiens), sequence (Q92731 whole entry, looked up): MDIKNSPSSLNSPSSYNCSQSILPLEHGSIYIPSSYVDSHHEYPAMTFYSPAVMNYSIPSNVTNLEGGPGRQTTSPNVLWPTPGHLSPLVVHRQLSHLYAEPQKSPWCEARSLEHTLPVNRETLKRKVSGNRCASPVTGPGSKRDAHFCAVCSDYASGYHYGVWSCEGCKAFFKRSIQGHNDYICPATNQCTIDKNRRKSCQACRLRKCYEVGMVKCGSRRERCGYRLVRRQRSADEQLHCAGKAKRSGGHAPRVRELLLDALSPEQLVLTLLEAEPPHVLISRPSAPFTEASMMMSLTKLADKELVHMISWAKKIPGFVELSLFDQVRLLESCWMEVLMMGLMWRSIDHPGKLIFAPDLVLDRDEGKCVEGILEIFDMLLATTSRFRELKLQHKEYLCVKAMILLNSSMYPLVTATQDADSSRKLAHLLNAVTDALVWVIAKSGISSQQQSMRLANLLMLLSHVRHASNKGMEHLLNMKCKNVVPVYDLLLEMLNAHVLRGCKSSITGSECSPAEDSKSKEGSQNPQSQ
Androgen receptor (Homo sapiens), sequence (P10275 whole entry, looked up): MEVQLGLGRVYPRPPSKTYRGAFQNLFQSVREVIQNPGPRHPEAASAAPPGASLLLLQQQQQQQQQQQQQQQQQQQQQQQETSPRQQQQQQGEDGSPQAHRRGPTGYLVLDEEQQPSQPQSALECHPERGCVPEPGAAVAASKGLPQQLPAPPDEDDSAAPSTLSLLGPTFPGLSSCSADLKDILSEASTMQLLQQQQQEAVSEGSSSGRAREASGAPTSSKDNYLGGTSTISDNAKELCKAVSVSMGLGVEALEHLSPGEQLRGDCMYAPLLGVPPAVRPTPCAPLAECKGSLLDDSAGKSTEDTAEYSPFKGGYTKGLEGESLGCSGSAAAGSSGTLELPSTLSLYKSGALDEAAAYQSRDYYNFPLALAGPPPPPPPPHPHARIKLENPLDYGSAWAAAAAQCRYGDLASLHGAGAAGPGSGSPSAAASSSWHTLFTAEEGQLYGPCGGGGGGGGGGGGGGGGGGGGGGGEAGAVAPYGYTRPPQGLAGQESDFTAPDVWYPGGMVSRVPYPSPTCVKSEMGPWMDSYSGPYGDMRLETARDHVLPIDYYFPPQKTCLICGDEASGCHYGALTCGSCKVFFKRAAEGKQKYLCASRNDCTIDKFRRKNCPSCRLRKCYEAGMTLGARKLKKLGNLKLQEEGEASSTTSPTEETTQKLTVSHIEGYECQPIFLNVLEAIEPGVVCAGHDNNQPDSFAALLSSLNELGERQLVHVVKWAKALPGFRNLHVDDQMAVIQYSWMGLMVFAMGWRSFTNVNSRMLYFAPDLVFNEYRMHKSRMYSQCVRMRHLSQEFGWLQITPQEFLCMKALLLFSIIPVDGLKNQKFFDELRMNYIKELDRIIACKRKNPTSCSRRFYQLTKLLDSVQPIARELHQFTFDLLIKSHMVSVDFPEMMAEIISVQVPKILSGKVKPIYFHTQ

Turning to `Nc1cccc(S(=O)(=O)c2cccc(N)c2)c1`, the Potency result in assay [1], in assay [2], in [3], in assay [4], in assay [5] and in assay [6] was “inactive” each time. Moreover, the Potency entry in assay [7], in assay [8], in assay [9], in assay [10], in assay [11] and in [12] was “inactive” each time. The Potency result in assay [14] and in assay [16] was “inactive” in each case. Also, the result in [13] and in assay [15] was inactive.

`COC(C)(C)CCO`: the Potency result in assay [1], in [2], in assay [3], in [4], in assay [7] and in assay [8] was “inactive” each time. The Potency result in [17], in [9], in [10], in assay [18], in assay [11] and in [14] was “inactive” each time. The Potency entry in assay [16] is “inactive”. The compound was classed as inactive in assay [13] and in [15].

With `O=[N+]([O-])c1cccc(S(=O)(=O)O)c1`, the Potency entry in assay [1], in assay [2], in assay [17], in assay [12] and in [14] was “inactive” in each case. Moreover, the Potency in assay [3] was 62.1 µM (active); in [4], 24.7 µM (active). Moreover, the result in assay [13] was inactive.

Consider `CN1Cc2cc(C(=O)N3CCC(C4CCNCC4)CC3)ccc2NC(CC(=O)O)C1=O` (stereo not given), for which the Potency result in [1], in assay [2], in [3], in [4], in assay [5] and in assay [6] was “inactive” each time. The Potency entry in assay [8], in assay [17], in assay [9], in assay [18], in assay [11] and in [12] was “inactive” each time. The Potency result in assay [14] is “inactive”. The result in assay [13] and in assay [15] was inactive.

In the case of `C=C(C)C(=O)OCC`, the Potency result in assay [1], in [19], in assay [3], in assay [4], in assay [5] and in assay [6] was “inactive” in each case. For the same compound, the Potency entry in [7], in [8], in assay [17], in assay [18], in [11] and in [12] was “inactive” each time. Besides, the Potency entry in assay [14] and in assay [16] was “inactive” each time. Further, the compound was classed as inactive in assay [13] and in [15].

Regarding `Cc1ncc(CO)c(C=O)c1O`, the Potency entry in [1], in [19], in assay [3], in [4], in assay [5] and in [6] was “inactive” throughout. The Potency entry in assay [7], in [8], in assay [17], in [10], in assay [18] and in assay [12] was “inactive” each time. Besides, the Potency result in assay [14] is “inactive”. Besides, the outcome in assay [13] and in assay [15] was inactive.

Take `c1ccc(-c2ccccn2)nc1`: the Potency entry in assay [1], in [2], in [3], in assay [4], in [20] and in assay [5] was “inactive” throughout. For the same compound, the Potency result in assay [6], in assay [8], in [17], in assay [9], in assay [18] and in [12] was “inactive” each time. Moreover, the Potency result in [14] and in [16] was “inactive” each time. Moreover, the outcome in assay [13] and in [15] was inactive.

On to `C/C=C/C(=O)CC`, for which the Potency in assay [1] is 5.9 µM (active). For the same compound, the activation was -1.08% [at 19 µM] in [2], 4.38% [at 15.8 µM] in assay [14] and -0.663% [at 11.8 µM] in [16]. The activity change, negative = cytotoxicity in assay [3] is 0.797% [at 19 µM]; in assay [4], 5.9% [at 19 µM]; in assay [5], 2.99% [at 19 µM]; in [11], -14.3% [at 19 µM]; in [13] it was -6.07% [at 15.8 µM]. For the same compound, the Potency entry in assay [6] is “inactive”. Further, in assay [7], the cAMP activity change was -0.0314% [at 18.9 µM, stronger effect = higher value]. Besides, the activity change, negative = inhibition was 0.568% [at 19 µM] in [8] and -21.4% [at 18.9 µM] in [10]. Further, the activity, negative = inhibition in assay [15] is -0.562% [at 10.5 µM].
